Experiments:
[1] = target: Protein kinase C gamma type (Homo sapiens) (UniProt P05129); details: at 1 µM;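 also: each value is an averaged percent inhibition of the enzyme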
[2] = target: T1, Protein kinase C iota type (Homo sapiens) (UniProt P41743); details: at 0.1 µM
T1 sequence (whole entry): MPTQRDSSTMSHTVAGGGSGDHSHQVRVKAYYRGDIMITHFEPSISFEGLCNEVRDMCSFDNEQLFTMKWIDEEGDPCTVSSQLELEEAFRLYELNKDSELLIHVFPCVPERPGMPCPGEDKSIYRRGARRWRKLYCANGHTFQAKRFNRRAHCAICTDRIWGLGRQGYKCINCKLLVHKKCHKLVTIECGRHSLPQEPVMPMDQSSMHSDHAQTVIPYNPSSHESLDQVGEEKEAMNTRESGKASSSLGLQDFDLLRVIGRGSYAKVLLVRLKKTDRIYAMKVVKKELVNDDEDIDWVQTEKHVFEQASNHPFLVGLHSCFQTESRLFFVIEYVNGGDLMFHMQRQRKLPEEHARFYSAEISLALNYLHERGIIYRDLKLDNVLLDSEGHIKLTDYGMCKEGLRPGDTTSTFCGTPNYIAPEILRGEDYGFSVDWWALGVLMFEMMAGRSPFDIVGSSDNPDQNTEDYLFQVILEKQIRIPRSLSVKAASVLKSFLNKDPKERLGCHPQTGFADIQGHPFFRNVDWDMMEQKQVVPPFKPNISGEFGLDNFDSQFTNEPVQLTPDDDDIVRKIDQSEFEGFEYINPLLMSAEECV

[3] = target: T1, Protein kinase C iota type (Homo sapiens); details: at 1 µM
[4] = target: Protein kinase C theta type (Homo sapiens) (UniProt Q04759); details: at 0.1 µM
[5] = target: Protein kinase C theta type (Homo sapiens) (UniProt Q04759); details: at 1 µM
[6] = target: Protein kinase C beta type (Homo sapiens) (UniProt P05771); details: at 0.1 µM
[7] = target: Protein kinase C beta type (Homo sapiens) (UniProt P05771); details: at 1 µM
[8] = target: T2, Serine/threonine-protein kinase D1 (Homo sapiens) (UniProt Q15139); details: at 0.1 µM
T2 sequence (whole entry): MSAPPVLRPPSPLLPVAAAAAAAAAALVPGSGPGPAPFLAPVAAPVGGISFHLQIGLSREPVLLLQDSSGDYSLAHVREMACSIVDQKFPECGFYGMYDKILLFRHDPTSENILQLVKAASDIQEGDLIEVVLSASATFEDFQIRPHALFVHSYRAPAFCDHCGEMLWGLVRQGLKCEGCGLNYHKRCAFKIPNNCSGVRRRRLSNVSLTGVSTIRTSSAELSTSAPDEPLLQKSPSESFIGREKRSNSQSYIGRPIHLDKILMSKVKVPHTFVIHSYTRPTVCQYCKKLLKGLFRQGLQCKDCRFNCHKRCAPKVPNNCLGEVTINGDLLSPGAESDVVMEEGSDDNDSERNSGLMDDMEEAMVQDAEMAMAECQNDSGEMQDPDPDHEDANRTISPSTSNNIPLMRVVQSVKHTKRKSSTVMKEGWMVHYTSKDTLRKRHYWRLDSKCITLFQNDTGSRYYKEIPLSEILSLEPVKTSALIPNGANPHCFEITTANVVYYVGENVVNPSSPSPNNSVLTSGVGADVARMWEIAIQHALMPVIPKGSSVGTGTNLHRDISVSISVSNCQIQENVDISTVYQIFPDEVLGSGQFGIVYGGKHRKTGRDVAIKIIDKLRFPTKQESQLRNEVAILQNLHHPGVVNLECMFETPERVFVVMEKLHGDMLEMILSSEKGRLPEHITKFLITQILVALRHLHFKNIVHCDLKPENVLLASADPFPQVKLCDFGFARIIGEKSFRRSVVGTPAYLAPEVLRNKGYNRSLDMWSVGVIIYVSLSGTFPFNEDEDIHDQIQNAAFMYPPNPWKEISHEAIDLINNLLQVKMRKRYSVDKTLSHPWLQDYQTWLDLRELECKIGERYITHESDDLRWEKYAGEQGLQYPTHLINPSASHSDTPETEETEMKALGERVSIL

[9] = target: T2, Serine/threonine-protein kinase D1 (Homo sapiens); details: at 1 µM
[10] = target: T3, Serine/threonine-protein kinase D2 (Homo sapiens) (UniProt Q9BZL6); details: at 0.1 µM
T3 sequence (whole entry): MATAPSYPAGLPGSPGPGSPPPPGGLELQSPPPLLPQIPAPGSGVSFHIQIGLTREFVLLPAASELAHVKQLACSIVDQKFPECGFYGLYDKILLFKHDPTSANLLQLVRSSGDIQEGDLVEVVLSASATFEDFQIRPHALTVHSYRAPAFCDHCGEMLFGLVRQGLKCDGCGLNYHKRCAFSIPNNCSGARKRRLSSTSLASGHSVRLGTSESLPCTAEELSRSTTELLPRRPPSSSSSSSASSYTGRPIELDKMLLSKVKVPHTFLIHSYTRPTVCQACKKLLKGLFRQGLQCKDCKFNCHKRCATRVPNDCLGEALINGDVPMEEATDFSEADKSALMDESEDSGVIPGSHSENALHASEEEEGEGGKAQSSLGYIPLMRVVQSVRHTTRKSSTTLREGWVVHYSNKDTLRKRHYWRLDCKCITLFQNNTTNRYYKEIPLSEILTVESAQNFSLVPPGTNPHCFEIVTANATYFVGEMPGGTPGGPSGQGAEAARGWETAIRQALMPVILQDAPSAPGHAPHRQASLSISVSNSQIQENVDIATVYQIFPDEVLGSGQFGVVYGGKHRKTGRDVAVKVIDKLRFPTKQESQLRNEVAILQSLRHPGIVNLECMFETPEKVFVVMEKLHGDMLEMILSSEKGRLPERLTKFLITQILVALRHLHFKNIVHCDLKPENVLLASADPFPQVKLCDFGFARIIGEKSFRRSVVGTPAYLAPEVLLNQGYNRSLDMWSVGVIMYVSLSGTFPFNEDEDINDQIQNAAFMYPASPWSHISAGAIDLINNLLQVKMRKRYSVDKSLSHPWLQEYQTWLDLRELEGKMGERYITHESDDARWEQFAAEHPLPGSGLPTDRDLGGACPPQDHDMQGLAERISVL

[11] = target: T3, Serine/threonine-protein kinase D2 (Homo sapiens); details: at 1 µM
[12] = target: T4, Serine/threonine-protein kinase D3 (Homo sapiens) (UniProt O94806); details: at 0.1 µM
T4 sequence (whole entry): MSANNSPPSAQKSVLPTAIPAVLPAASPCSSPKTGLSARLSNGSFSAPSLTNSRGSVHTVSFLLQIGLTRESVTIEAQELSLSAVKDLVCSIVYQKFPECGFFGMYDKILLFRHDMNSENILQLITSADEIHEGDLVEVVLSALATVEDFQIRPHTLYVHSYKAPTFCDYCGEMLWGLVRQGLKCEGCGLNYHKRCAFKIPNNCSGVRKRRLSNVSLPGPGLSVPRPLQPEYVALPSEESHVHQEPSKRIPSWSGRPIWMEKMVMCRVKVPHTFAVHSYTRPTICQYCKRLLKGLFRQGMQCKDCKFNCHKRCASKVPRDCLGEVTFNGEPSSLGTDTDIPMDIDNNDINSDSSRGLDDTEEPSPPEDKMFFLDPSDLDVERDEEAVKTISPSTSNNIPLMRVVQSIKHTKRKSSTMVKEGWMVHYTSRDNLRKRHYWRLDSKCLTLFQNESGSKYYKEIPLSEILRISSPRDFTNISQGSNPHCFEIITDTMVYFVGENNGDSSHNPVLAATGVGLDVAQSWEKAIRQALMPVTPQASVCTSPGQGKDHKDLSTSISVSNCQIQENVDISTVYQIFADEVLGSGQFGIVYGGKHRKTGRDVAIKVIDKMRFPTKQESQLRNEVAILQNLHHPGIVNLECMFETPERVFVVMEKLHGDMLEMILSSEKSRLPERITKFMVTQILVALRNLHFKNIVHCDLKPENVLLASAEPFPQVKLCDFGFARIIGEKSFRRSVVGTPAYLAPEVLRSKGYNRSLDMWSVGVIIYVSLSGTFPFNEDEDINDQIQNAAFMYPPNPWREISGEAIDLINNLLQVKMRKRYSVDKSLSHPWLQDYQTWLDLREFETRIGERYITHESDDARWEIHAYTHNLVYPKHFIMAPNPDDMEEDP

[13] = target: T4, Serine/threonine-protein kinase D3 (Homo sapiens); details: at 1 µM
[14] = target: T5, cGMP-dependent protein kinase 1 (Homo sapiens) (UniProt Q13976); details: at 0.1 µM
T5 sequence (whole entry): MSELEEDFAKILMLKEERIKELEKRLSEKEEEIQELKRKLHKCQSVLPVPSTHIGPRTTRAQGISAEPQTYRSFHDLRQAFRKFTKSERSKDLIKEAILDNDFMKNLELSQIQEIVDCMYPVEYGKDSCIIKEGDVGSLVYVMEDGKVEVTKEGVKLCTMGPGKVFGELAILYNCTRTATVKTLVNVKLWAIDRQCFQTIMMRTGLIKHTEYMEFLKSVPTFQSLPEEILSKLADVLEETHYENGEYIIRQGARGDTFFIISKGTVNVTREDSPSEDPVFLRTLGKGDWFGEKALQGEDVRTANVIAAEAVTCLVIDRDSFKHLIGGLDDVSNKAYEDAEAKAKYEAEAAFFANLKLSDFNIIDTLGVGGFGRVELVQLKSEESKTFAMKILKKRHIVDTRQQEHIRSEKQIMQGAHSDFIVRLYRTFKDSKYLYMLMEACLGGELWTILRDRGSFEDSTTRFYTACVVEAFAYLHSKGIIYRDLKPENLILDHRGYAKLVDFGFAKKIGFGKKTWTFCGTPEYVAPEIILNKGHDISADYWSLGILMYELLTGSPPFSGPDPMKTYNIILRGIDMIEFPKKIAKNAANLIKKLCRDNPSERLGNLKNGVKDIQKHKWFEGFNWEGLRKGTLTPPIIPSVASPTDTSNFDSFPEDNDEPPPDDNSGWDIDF

[15] = target: T5, cGMP-dependent protein kinase 1 (Homo sapiens); details: at 1 µM
[16] = target: T6, cGMP-dependent protein kinase 2 (Homo sapiens) (UniProt Q13237); details: at 0.1 µM
T6 sequence (whole entry): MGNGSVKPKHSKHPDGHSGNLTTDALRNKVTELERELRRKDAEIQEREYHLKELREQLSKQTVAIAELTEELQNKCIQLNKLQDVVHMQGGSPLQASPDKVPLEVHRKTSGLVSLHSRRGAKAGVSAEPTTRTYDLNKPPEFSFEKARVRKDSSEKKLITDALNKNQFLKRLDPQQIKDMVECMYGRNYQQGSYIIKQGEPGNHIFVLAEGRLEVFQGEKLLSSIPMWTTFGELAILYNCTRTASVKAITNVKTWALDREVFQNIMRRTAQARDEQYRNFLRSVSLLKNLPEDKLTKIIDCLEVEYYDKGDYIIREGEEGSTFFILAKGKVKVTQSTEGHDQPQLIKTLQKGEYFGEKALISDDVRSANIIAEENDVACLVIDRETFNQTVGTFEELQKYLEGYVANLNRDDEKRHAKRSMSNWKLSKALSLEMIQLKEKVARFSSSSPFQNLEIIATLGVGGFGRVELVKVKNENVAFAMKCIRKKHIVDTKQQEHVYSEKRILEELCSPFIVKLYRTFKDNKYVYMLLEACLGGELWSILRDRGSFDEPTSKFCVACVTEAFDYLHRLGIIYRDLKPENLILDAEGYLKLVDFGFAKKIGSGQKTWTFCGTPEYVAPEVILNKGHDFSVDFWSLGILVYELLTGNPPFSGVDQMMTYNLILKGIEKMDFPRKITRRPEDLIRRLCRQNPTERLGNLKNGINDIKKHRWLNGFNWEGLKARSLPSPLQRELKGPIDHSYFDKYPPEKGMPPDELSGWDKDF

[17] = target: T6, cGMP-dependent protein kinase 2 (Homo sapiens); details: at 1 µM
[18] = target: T7, cAMP-dependent protein kinase catalytic subunit PRKX (Homo sapiens) (UniProt P51817); details: at 0.1 µM
T7 sequence (whole entry): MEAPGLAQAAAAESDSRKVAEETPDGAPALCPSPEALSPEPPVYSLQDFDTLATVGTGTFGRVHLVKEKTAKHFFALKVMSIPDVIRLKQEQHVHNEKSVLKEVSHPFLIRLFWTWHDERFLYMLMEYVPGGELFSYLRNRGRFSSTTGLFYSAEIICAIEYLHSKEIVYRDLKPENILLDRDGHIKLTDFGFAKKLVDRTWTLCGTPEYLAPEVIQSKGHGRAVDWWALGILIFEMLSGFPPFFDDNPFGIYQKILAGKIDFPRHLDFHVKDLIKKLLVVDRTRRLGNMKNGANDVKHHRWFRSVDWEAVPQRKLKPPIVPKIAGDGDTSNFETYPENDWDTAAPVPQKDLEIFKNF

[19] = target: T7, cAMP-dependent protein kinase catalytic subunit PRKX (Homo sapiens); details: at 1 µM
[20] = target: Rho-associated protein kinase 1 (Homo sapiens) (UniProt Q13464); details: at 0.1 µM;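 also: values are mean percent inhibition of ROCK1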
Sequence of Rho-associated protein kinase 1 (Homo sapiens) (Q13464 2-1354 limits assumed): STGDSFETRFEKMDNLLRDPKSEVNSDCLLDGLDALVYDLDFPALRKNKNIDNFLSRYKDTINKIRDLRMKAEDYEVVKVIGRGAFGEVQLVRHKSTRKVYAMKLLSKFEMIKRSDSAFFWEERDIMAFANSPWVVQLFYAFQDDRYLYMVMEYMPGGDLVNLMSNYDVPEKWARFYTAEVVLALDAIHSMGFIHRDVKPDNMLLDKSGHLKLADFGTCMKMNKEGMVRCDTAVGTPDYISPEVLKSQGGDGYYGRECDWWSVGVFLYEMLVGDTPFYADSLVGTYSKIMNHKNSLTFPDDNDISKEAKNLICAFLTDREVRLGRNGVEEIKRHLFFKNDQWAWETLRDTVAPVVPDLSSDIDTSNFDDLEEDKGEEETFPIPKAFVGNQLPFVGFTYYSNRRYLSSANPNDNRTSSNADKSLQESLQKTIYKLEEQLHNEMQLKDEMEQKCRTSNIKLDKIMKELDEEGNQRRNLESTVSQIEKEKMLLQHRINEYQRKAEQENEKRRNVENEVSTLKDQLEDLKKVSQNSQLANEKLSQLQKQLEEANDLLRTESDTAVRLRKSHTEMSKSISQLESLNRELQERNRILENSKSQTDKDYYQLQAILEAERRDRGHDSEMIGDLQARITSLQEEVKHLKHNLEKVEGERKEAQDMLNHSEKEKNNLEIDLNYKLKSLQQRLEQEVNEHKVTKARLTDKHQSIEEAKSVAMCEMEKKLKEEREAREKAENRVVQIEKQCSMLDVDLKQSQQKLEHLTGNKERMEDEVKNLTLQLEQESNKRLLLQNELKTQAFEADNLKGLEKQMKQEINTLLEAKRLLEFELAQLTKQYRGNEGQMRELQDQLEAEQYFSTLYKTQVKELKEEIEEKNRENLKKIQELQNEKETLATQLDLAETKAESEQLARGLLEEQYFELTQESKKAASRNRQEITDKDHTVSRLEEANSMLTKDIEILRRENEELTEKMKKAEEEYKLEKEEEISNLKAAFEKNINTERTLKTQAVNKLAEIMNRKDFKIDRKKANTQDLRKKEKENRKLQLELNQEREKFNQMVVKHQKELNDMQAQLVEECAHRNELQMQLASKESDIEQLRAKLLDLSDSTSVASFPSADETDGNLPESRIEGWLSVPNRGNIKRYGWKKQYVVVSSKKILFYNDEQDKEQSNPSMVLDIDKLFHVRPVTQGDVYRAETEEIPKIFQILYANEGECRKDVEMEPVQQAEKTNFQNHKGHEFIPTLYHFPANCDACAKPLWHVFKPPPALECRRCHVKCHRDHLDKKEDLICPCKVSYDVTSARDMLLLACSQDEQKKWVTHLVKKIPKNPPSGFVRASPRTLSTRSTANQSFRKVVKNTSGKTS

Sequence of Protein kinase C theta type (Homo sapiens) (Q04759 whole entry, looked up): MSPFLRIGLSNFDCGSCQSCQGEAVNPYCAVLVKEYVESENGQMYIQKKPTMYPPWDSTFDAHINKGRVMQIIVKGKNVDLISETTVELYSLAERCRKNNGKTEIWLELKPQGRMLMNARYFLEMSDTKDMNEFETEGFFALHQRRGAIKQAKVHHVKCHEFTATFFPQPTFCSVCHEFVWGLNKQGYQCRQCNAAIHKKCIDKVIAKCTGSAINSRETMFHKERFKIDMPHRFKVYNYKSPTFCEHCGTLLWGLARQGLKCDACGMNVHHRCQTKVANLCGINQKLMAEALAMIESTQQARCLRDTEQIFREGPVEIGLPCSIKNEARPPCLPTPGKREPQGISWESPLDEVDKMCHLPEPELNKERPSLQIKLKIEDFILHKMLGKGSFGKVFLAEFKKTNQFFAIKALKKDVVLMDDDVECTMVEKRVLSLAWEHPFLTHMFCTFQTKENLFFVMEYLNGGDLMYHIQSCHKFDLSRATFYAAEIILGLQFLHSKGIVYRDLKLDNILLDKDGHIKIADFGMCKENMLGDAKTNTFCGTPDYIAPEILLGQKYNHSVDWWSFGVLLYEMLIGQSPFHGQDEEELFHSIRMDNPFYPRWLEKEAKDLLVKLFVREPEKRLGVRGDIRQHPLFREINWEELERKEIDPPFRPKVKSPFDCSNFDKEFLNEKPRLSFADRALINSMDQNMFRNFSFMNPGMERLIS
Sequence of Protein kinase C beta type (Homo sapiens) (P05771 2-671 limits assumed): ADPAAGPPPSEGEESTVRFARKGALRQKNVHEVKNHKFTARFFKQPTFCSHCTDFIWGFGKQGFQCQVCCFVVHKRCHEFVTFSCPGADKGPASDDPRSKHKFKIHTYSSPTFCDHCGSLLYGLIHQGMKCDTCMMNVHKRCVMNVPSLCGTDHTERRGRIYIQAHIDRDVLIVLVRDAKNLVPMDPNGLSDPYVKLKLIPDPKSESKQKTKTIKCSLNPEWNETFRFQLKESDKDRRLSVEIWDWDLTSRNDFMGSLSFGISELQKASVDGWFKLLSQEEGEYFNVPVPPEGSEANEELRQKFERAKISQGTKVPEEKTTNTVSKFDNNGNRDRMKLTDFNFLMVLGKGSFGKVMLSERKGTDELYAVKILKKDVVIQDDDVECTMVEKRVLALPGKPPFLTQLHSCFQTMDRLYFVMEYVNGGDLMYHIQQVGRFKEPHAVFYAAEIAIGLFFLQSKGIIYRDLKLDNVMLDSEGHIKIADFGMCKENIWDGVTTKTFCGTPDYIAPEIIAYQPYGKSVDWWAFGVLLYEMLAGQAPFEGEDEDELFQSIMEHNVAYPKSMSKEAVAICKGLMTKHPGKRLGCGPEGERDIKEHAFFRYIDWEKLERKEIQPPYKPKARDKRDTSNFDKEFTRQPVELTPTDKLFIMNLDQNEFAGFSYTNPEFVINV

SMILES | inhibition [1] [%] | inhibition [2] [%] | inhibition [3] [%] | inhibition [4] [%] | inhibition [5] [%] | inhibition [6] [%] | inhibition [7] [%] | inhibition [8] [%] | inhibition [9] [%] | inhibition [10] [%] | inhibition [11] [%] | inhibition [12] [%] | inhibition [13] [%] | inhibition [14] [%] | inhibition [15] [%] | inhibition [16] [%] | inhibition [17] [%] | inhibition [18] [%] | inhibition [19] [%] | inhibition [20] [%]
CCS(=O)(=O)c1ccc(OC)c(Nc2ncc(-c3cccc(F)c3)o2)c1 | 5.39 | 2.05 | 3.04 | 2.72 | 4.21 | 1.9 | 4.01 | 4.25 | 5.42 | 3.92 | 3.8 | 4.67 | 4.73 | 4.88 | 8.02 | 3.78 | 6.47 | 3.37 | 2.6 | 2.49
CC(C)c1ccc(-c2cc(-c3c[nH]nc3-c3ccccn3)ccn2)cc1 | 1.42 | -0.37 | 1.12 | 0.13 | -0.28 | 0.43 | 1.4 | 1.12 | 8.61 | 1.16 | 10.9 | 1.32 | 5.01 | 2.03 | 2.34 | -0.11 | 2.04 | -0.13 | -0.45 | 0.38
CC1=C(C(=O)Nc2ccc3[nH]nc(C)c3c2)C(c2ccc(C(F)(F)F)cc2)CC(=O)N1 (stereo not given) | 6.95 | 1.92 | 2.85 | 2.33 | 6.09 | 0.62 | 1.95 | 2.86 | 8.82 | 2.82 | 4.33 | 3.46 | 9.27 | 3.93 | 18.2 | 5.55 | 40.2 | 7.3 | 47 | 67.8
